Screen size: about 96,000 compounds; about 1,400 (1.5%) were called active.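 How the source made its calls: active means activation factor of 2 or more for CYP2C9 at a 5 µM dose; inactive means the rest.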 The sample as a whole holds a higher share of actives than the screen did.
The compounds below were run against Cytochrome P450 2C9 (Homo sapiens) (UniProt P11712) (assay: human CYP2C9 activators, primary screen, biochemical, luminescence (AID 1024;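 further: 0 = sulfaphenazole-blocked wells and 1 = vehicle-only wells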)). Details: recombinant CYP2C9, luciferin-H conversion, at 5 µM, stronger effect = higher value, factor 1 = untreated enzyme, 0 = blocked.
Sequence of Cytochrome P450 2C9 (Homo sapiens) (P11712 whole entry, looked up): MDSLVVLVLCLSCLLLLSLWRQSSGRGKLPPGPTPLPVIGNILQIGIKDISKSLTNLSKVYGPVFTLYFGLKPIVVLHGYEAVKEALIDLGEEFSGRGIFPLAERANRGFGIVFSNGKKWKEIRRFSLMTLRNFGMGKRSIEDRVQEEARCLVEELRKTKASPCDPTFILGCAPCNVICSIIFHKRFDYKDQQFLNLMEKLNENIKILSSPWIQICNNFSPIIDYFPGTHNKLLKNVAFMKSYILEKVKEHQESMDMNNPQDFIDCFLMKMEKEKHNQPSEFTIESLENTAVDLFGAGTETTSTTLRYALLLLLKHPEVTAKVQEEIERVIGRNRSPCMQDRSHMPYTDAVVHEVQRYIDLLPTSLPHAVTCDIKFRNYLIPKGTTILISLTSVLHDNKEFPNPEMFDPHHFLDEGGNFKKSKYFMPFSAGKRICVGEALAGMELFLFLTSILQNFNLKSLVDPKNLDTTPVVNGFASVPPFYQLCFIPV

Activation factor, active:
CC(CC(=O)Nc1cc(C(F)(F)F)ccc1Cl)c1ccccc1 (configuration not stated) 2.4, CCN(Cc1ccccc1)C(=O)CSc1nc(C)cc2c1C(=O)OC2 2.3, COc1ccc(Cl)cc1C(=O)Nc1ccc(N(C)C(C)=O)cc1 3.1, CCN(c1ccccc1)S(=O)(=O)c1ccc(N)cc1 2.4, O=C(CCCN1C(=O)c2cccc3cccc(c23)C1=O)N1CCN(Cc2ccc3c(c2)OCO3)CC1 2.4, COc1cccc(C(=O)NNC(=O)c2ccccc2Br)c1 2.8, O=C(NCc1ccccc1Cl)c1csc2c1CCCCC2 2.5

Activation factor, inactive:
Cc1n[nH]c(=S)n1/N=C/c1ccc(Br)o1 1, CC(C)(C)NC(=O)NC(=O)COC(=O)CCC1CCCCC1 0.9, CCOC(=O)N1CCN(C(=O)c2n[nH]c(=O)c3ccccc23)CC1 1, Cc1nc2cc(NC(=O)CSc3nc4c(C)cccc4cc3C#N)ccc2s1 0.7, O=C(/C=C/c1ccccc1)c1ccoc1 0.8, COc1ccc(S(=O)(=O)Nc2ccc(F)cc2)c(C)c1C 0.3, CC1CCN(C(NC(=O)c2ccco2)C(=O)c2ccccc2)CC1 (configuration not stated) 0.3, O=C1c2ccccc2C(=O)N1CCCc1nc(-c2ccccc2)no1 0.8, CCOC(=O)N1CCN(CC(=O)c2c(C)[nH]c3ccccc23)CC1 1.6, COc1ccc(C)cc1N(C)C(=O)c1coc(=O)c2ccccc12 0.7, CCOC(=O)c1sc2nc(SC)nc(-c3ccccc3)c2c1N 0.9, O=C(CN1CCOCC1)Nc1ccccc1 0.9, Cc1cc(NC(=O)Cn2nc(C(F)(F)F)c3c2CCCC3)no1 0.9, N#Cc1ccc(-c2ccc(Cl)cc2)nc1Oc1ccc(F)cc1 0.9, COC(=O)/C=C/C(=O)NCc1ccco1 1, O=C(Nc1ccc(Br)cc1)c1cccc(NC(=O)C2C3CC4OC(=O)C2C4C3)c1 (configuration not stated) 0.3, O=C(NCCc1ccccn1)c1cc(C(=O)C2CCCCC2)c[nH]1 0.9, COC(=O)c1ccccc1NC(=O)Cn1nc(C(F)(F)F)c2c1CCC2 0.8, CC1CC(C)CN(C/C=C/c2ccccc2[N+](=O)[O-])C1 (configuration not stated) 0.9, Cn1c(=O)c2c(nc(N3CCCCCC3)n2CC(=O)c2ccc(Br)cc2)n(C)c1=O 0.8, CCOc1ccccc1Nc1nnc(SCC(=O)Nc2cc(C)on2)s1 0.9, COc1ccc(C2CC(=O)n3c(nc4ccccc43)S2)cc1OC (configuration not stated) 0.9, O=C(N/N=C/c1ccsc1)c1cc(O)cc(O)c1 0.9, Cc1nn(-c2ccccn2)c2c1C(c1ccncc1)C1=C(CC(C)(C)CC1=O)N2 (configuration not stated) 0.2, CCOc1ccc(NC(=O)Nc2ccc(N(C)C(C)=O)cc2)cc1 1.1
